FBPA Giardia inh – Giardia lamblia aldolase inhibition. Potency, µM (titrated, usually from 59.6 µM), without a hit: at the highest dose activity, negative = inhibition, actives largely listed as inhibitors. A8B2U2. purified Giardia FBPA. 0.71% of 290,000 active; further: potency means the concentration at half of the fitted maximal effect; on the % scale 0 is the no-effect control and ±100 the full control effect; nearly all actives have a fitted effect of over 55% in size
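40 nM FBPA preincubated 10 min at RT with compound (up to 57.5 uM final), then substrate plus GAPDH/TPI/NAD/arsenate coupling and diaphorase/resazurin added. Fluorescence read after 20 min at RT, 525/598 nm.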
Shiga toxin inh – Shiga toxin inhibition; Vero cells, Shiga toxin protein synthesis inhibition reporter; inhibition, % at 38.7 µM; 9.2% of 290,000 active; in the data active means inhibition mostly above about 28%, no sharp cut-off; inactive means mostly below about 43%; further: 0% is about no effect
CHX counter – affects cycloheximide protein synthesis inhibition readout, counter-screen. cell reporter, cycloheximide protein synthesis inhibition counterscreen. max response, %. 12% of 300,000 active. AID 2314; in the data active means max response mostly above about 13%, no sharp cut-off; inactive means mostly below about 14%; further: read at 38.3 µM for the half of the compounds with a filed dose; 0% is about no effect
LmPK inhibitor – inhibitors of Leishmania mexicana pyruvate kinase; purified LmPK, Kinase-Glo ATP luminescence, 1 h; 0.37% of 290,000 active; Potency, µM (series often up to 57.5 µM), for the others: top-dose activity change, negative = inhibition, hits mostly inhibitors; Q27686; further: potency means the concentration at half of the fitted maximal effect; on the % scale 0 is the no-effect control and ±100 the full control effect
Target sequence (Q27686 whole entry, looked up): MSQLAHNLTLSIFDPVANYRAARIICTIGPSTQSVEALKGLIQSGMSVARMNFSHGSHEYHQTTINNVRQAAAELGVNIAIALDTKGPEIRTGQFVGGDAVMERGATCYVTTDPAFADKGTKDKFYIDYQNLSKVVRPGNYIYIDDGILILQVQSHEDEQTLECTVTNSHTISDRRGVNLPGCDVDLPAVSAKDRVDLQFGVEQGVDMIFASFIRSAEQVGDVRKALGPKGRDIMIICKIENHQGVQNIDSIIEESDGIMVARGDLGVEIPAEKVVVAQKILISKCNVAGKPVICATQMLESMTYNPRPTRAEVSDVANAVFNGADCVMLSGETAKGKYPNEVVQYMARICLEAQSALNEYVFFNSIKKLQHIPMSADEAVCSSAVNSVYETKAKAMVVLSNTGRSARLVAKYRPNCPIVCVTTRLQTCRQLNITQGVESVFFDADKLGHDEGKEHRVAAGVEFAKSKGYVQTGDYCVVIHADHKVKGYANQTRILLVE
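Purified LmPK (0.1 nM) with 0.5 mM PEP and 0.1 mM ADP in imidazole buffer pH 7.2 with MgCl2/KCl, 1 h at room temperature. ATP formed was read by luciferase luminescence and normalized to no-enzyme and uninhibited controls.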
RE007 growth inh – less growth of the S. pombe RE007 Vpr strain | S. pombe RE007 Vpr strain, BacTiter-Glo ATP luminescence, 24 h | Potency, µM (highest dose often 92.2 µM), for the others: at the highest dose activity change, negative = less growth, most hits filed as inhibitors | AID 651644 | 0.21% of 360,000 active; active means well fitted falling curve with a large enough effect; inconclusive means small, poorly fitted or top-dose-only effect; inactive means no such curve, though single readings can be large or run the other way; further: potency means the concentration at half of the fitted maximal effect; on the % scale 0 is the no-effect control and ±100 the full control effect; nearly all actives have a fitted effect of over 50% in size
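Fission yeast RE007 carrying one integrated HIV-1 vpr copy, seeded at OD 0.01 in PMG+AL medium with 23 nL pinned compound. Grown 24 h at 30 degrees; viability read by BacTiter-Glo luminescence after 5 min.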
Tb PYK inh – blocks Trypanosoma brucei pyruvate kinase. Q57TT1. TbPYK enzyme, Kinase-Glo Plus ATP luminescence, 45 min. Potency, µM (series often up to 76.8 µM), for inactives: at the highest dose activity, negative = inhibition, actives largely listed as inhibitors. 0.12% of 410,000 active. AID 624173; further: potency means the concentration at half of the fitted maximal effect; on the % scale 0 is the no-effect control and ±100 the full control effect; nearly all actives have a fitted effect of over 50% in size
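TbPYK + substrate in 50 mM TEA pH 7.2, 100 mM KCl, 10 mM MgCl2, 0.05% BSA, 0.01% Tween-20; cpd pinned; ADP 130 uM final; 45 min RT; Kinase-Glo Plus 10 min; luminescence endpoint.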
* marks the source's active call; other numbers are inactive results; [ ] = another dose, or the depositor's remark. The entries come from a sample that favours hits as a whole. Unless noted, the call rests on the fitted dose curve; in most records, active means well fitted curve in the direction sought with a large enough effect; inconclusive means small, poorly fitted or top-dose-only effect, or another doubt; inactive means no such curve, though single readings can be large; an effect the other way counts as inactive or inconclusive.

How did O=C(Nc1ccc2[nH]ccc2c1)c1cccs1 do in these assays?
FBPA Giardia inh: -2%; Shiga toxin inh: 55*; CHX counter: 27*; LmPK inhibitor: -26%; RE007 growth inh: -20%; Tb PYK inh: -10%

What do the screens show for `Cc1cccc(C)c1NC(=O)COC(=O)c1ccc([N+](=O)[O-])o1`?
FBPA Giardia inh: -25%; Shiga toxin inh: -5; CHX counter: -4; LmPK inhibitor: 0%; RE007 growth inh: -7%; Tb PYK inh: -2%

Results for CC1(c2ccc([N+](=O)[O-])cc2)NC(=O)N(CC(=O)Nc2cccnc2Cl)C1=O (configuration not stated) ?
RE007 growth inh: -16%; Tb PYK inh: -2%

Results for COc1ccc(N2Cc3cccc(C(=O)Nc4ccc(C)c(C)c4)c3C2=O)cc1 ?
Tb PYK inh: 7%

Results for O=C1[C@@H]2C(c3cccnc3)=NO[C@@H]2C(=O)N1c1ccc(Br)cc1 ?
FBPA Giardia inh: 5%; Shiga toxin inh: -10; CHX counter: 1; LmPK inhibitor: -6%; RE007 growth inh: 22µM*; Tb PYK inh: -17%

How did C[C@@H]1OC(Oc2ccccc2-c2cc(=O)c3c(O)cc(O)c([C@@H]4O[C@H](CO)[C@@H](O)[C@H](O)[C@H]4O)c3o2)[C@H](O)[C@H](O)[C@H]1O (some centres not stated) do in these assays?
FBPA Giardia inh: 0%; Shiga toxin inh: -4; CHX counter: 0

What do the screens show for `C/C(=N\NC(=S)Nc1cccc(C)c1)c1ccco1`?
FBPA Giardia inh: 1%; Shiga toxin inh: -11; CHX counter: -1; LmPK inhibitor: -2%; RE007 growth inh: -23%; Tb PYK inh: -8%

What do the screens show for `Cc1ccc(/C=C/C2=NN(Cc3ccc(Cl)c(Cl)c3)C(=O)CC2)cc1`?
FBPA Giardia inh: -10%; Shiga toxin inh: 31; CHX counter: 10; LmPK inhibitor: 5%; RE007 growth inh: 3%; Tb PYK inh: 1%

Results for Cn1c(C2CCCCC2)nc2ccccc21 ?
FBPA Giardia inh: 9%; Shiga toxin inh: 47; CHX counter: 16*; LmPK inhibitor: -5%; RE007 growth inh: 3%; Tb PYK inh: -11%

How did N#C/C(=C\c1cc(Cl)c(OCc2ccc(Cl)cc2)c(Cl)c1)C(N)=O do in these assays?
FBPA Giardia inh: 0%; Shiga toxin inh: 53*; CHX counter: 30*; LmPK inhibitor: 9%

Results for O=C(NCc1ccccc1)NC1CCCCC1 ?
FBPA Giardia inh: 1%; Shiga toxin inh: 42*; CHX counter: 38*; LmPK inhibitor: -9%; RE007 growth inh: 7%; Tb PYK inh: 0%

How did O=C(NCCSc1ccccc1)c1ccc(Br)cc1 do in these assays?
FBPA Giardia inh: -4%; Shiga toxin inh: 81*; CHX counter: 48*; LmPK inhibitor: -8%; RE007 growth inh: 2%; Tb PYK inh: -7%

Results for CCc1cccc(NC(=O)CN(C)S(=O)(=O)c2ccc3c(c2)CCCN3C(C)=O)c1 ?
Tb PYK inh: 5%

How did CS(=O)(=O)N1CCC(Oc2cccc(C(=O)NCCCC3CCCC3)c2)CC1 do in these assays?
RE007 growth inh: -5%; Tb PYK inh: 0%

Results for CCOC(=O)c1cc(C)n(CC2CCC(C(=O)Nc3cccc(C(C)=O)c3)CC2)c1C (configuration not stated) ?
Tb PYK inh: -4%

Results for CN(C)c1ccc(NC(=S)c2ccc3ccccc3n2)cc1 ?
FBPA Giardia inh: -8%; Shiga toxin inh: 113*; CHX counter: 32*; LmPK inhibitor: 6%; RE007 growth inh: -12%; Tb PYK inh: 0%

What do the screens show for `COCC(=O)Nc1ccccc1C#N`?
FBPA Giardia inh: 5%; Shiga toxin inh: -5; CHX counter: -1; LmPK inhibitor: -7%; RE007 growth inh: -12%; Tb PYK inh: 3%

How did CC(C)CNC(=S)N1CCN(c2nc(-c3ccc(Cl)cc3)cs2)CC1 do in these assays?
FBPA Giardia inh: 13%; Shiga toxin inh: -5; CHX counter: 4; LmPK inhibitor: -2%; RE007 growth inh: 3%; Tb PYK inh: -8%

What do the screens show for `CC(=O)c1ccc(NC(=O)CCc2c(C)nc3ncnn3c2C)cc1`?
FBPA Giardia inh: 0%; Shiga toxin inh: 61*; CHX counter: 21*; LmPK inhibitor: -4%; RE007 growth inh: 16%; Tb PYK inh: 1%

How did COc1ccccc1N(C(=O)CNC(=O)c1ccco1)C(C(=O)NCC1CCCO1)c1ccccc1 (configuration not stated) do in these assays?
Shiga toxin inh: -3; CHX counter: -4; LmPK inhibitor: -2%; RE007 growth inh: 13%; Tb PYK inh: -1%

What do the screens show for `COc1cccc(-c2nnn(CC(=O)N3CCCCC3)n2)c1`?
FBPA Giardia inh: 12%; Shiga toxin inh: 41*; CHX counter: 21*; LmPK inhibitor: -3%; RE007 growth inh: 12%; Tb PYK inh: 0%

What do the screens show for `Cc1cc(C(=O)CN2CCC(C)CC2)c(C)n1-c1ccccc1F`?
FBPA Giardia inh: -19%; Shiga toxin inh: -5; CHX counter: 2; LmPK inhibitor: 2%; RE007 growth inh: -5%; Tb PYK inh: 2%

How did Cc1csc2nc(CNC(=O)c3ccco3)cn12 do in these assays?
FBPA Giardia inh: -1%; Shiga toxin inh: 56*; CHX counter: 35*; LmPK inhibitor: 3%; RE007 growth inh: 12%; Tb PYK inh: -6%

What do the screens show for `CCN(Cc1ccc2c(c1)OCO2)C(=O)/C=C/c1cccc(Br)c1`?
FBPA Giardia inh: -8%; Shiga toxin inh: -4; CHX counter: 7; LmPK inhibitor: 7%; RE007 growth inh: 1%; Tb PYK inh: 0%

Results for CC(C)Oc1ccc(Nc2ncnc3ccccc23)cc1 ?
FBPA Giardia inh: inconclusive; Shiga toxin inh: 82; CHX counter: 45*; LmPK inhibitor: -8%; RE007 growth inh: -11%; Tb PYK inh: -5%

How did Clc1ccc(-n2ncc3c(NCc4cccs4)ncnc32)cc1 do in these assays?
FBPA Giardia inh: 4%; Shiga toxin inh: -5; CHX counter: -5; LmPK inhibitor: 6%; RE007 growth inh: 7%[3.69 µM]

What do the screens show for `CCCCCC(=O)/C=C/[C@@H]1[C@@H](C/C=C\CCCC(=O)O)[C@@H](O)C[C@H]1O`?
FBPA Giardia inh: 4%

How did COC(=O)c1sccc1NC(=O)c1ccccc1 do in these assays?
FBPA Giardia inh: 6%; Shiga toxin inh: -19; CHX counter: 7; LmPK inhibitor: -1%; RE007 growth inh: inconclusive; Tb PYK inh: 3%

What do the screens show for `CC1CCc2sc(C(=O)N/N=C/c3ccc(O)cc3)cc2C1` (configuration not stated)?
FBPA Giardia inh: -2%; Shiga toxin inh: 54*; CHX counter: 45*; LmPK inhibitor: 7%; RE007 growth inh: 6%; Tb PYK inh: 1%

How did COc1ccc(-c2csc(NC(=O)c3ccc(S(C)(=O)=O)cc3)n2)cc1 do in these assays?
FBPA Giardia inh: -1%; Shiga toxin inh: 72*; CHX counter: 33*; LmPK inhibitor: 1%; RE007 growth inh: -2%; Tb PYK inh: 1%
